Measured values: PubChem BioAssay (NCI)
The panel holds about 83,000 compounds, 20% with a hit somewhere; the sample as a whole holds those more often.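 Cells were grown in 96-well plates and exposed to the test compound at a single concentration for 48 hours; results are reported as percent growth, with values below 10 considered active.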 Active and inactive are the calls of the source.

Assays:
Assay in all cases: NCI-60 one-dose screen, 48 h (100 = growth as untreated, 0 = no growth, -100 = all killed)
Conditions in all cases: 10 µM unless noted
SR leukemia = test system: SR leukemia
RPMI-8226 leukemia = test system: RPMI-8226 leukemia
OVCAR-8 ovarian = test system: OVCAR-8 ovarian
OVCAR-5 ovarian = test system: OVCAR-5 ovarian
OVCAR-4 ovarian = test system: OVCAR-4 ovarian
SK-OV-3 ovarian = test system: SK-OV-3 ovarian
IGROV1 ovarian = test system: IGROV1 ovarian
OVCAR-3 ovarian = test system: OVCAR-3 ovarian
HS 578T breast = test system: HS 578T breast
NCI/ADR-RES ovarian = test system: NCI/ADR-RES ovarian
T-47D breast = test system: T-47D breast
BT-549 breast = test system: BT-549 breast
MDA-MB-435 melanoma = test system: MDA-MB-435 melanoma
SW-620 colon = test system: SW-620 colon
MCF7 breast = test system: MCF7 breast
HCT-116 colon = test system: HCT-116 colon
HCC-2998 colon = test system: HCC-2998 colon
KM12 colon = test system: KM12 colon

Measured: growth

COc1ccc(C2c3ccccc3NC(=O)N2C2CCN(C)CC2)c(OC)c1 (stereo unspecified)
inactive: SR leukemia 41.4% | RPMI-8226 leukemia 113% | OVCAR-8 ovarian 104% | OVCAR-5 ovarian 88.4% | OVCAR-4 ovarian 105% | SK-OV-3 ovarian 101% | IGROV1 ovarian 94.3% | OVCAR-3 ovarian 110% | HS 578T breast 92% | NCI/ADR-RES ovarian 103% | T-47D breast 100% | BT-549 breast 107% | MDA-MB-435 melanoma 72% | SW-620 colon 101% | MCF7 breast 78.1% | HCT-116 colon 107% | HCC-2998 colon 105% | KM12 colon 99.6%

COc1ccc(NC(=O)c2ccc3c(c2)nc(-c2cc4ccccc4[nH]c2=O)n3-c2cc(C(C)(C)C)[nH]n2)cc1
inactive: SR leukemia 84.8% | RPMI-8226 leukemia 83.9% | OVCAR-8 ovarian 97.6% | OVCAR-5 ovarian 95.9% | OVCAR-4 ovarian 86.5% | SK-OV-3 ovarian 111% | IGROV1 ovarian 80.7% | OVCAR-3 ovarian 100% | HS 578T breast 80.9% | NCI/ADR-RES ovarian 103% | T-47D breast 78.9% | BT-549 breast 84.5% | MDA-MB-435 melanoma 92.5% | SW-620 colon 102% | MCF7 breast 81.3% | HCT-116 colon 86% | HCC-2998 colon 105% | KM12 colon 90.5%

Cc1cc(N2CCN(C)CC2)nc(N(CCNc2ccnc3cc(Cl)ccc23)Cc2ccco2)n1
active: SR leukemia -22.1% | RPMI-8226 leukemia -3.89% | OVCAR-3 ovarian 3.21% | MDA-MB-435 melanoma -39.8%
inactive: OVCAR-8 ovarian 65.8% | OVCAR-5 ovarian 73.3% | OVCAR-4 ovarian 55.7% | SK-OV-3 ovarian 91.5% | IGROV1 ovarian 18.5% | HS 578T breast 68.7% | NCI/ADR-RES ovarian 38.7% | T-47D breast 40.4% | BT-549 breast 31.1% | SW-620 colon 38.2% | MCF7 breast 17.1% | HCT-116 colon 17.1% | HCC-2998 colon 92.7% | KM12 colon 34.2%

CC1(C)C(=O)CC[C@]2(C)[C@H]3C(=O)C=C4[C@@H]5C[C@@](C)(C(=O)NCCNCCN)CC[C@]5(C)CC[C@@]4(C)[C@]3(C)CC[C@@H]12
inactive: SR leukemia 20% | RPMI-8226 leukemia 91.1% | OVCAR-8 ovarian 99.6% | OVCAR-5 ovarian 108% | OVCAR-4 ovarian 105% | SK-OV-3 ovarian 104% | IGROV1 ovarian 96.4% | OVCAR-3 ovarian 104% | HS 578T breast 97.5% | NCI/ADR-RES ovarian 102% | T-47D breast 82% | BT-549 breast 91.7% | MDA-MB-435 melanoma 101% | SW-620 colon 102% | MCF7 breast 90.6% | HCT-116 colon 83.2% | HCC-2998 colon 101% | KM12 colon 98.7%

CCN1CCN(C(=O)[C@]23CCC(C)(C)C[C@@H]2C2=CC[C@@H]4[C@@]5(C)C/C(=C/c6cccnc6)C(=O)C(C)(C)[C@@H]5CC[C@@]4(C)[C@]2(C)CC3)CC1
active: SR leukemia 4.78% | RPMI-8226 leukemia 5.88% | OVCAR-4 ovarian 7.28% | NCI/ADR-RES ovarian 8.32% | MCF7 breast 5.68%
inactive: OVCAR-8 ovarian 27.1% | OVCAR-5 ovarian 83.8% | SK-OV-3 ovarian 56% | IGROV1 ovarian 51.6% | OVCAR-3 ovarian 28.6% | HS 578T breast 54.6% | T-47D breast 20.1% | BT-549 breast 25.7% | MDA-MB-435 melanoma 34.9% | SW-620 colon 27.6% | HCT-116 colon 13.3% | HCC-2998 colon 18.9% | KM12 colon 33.8%

C=C(C)[C@@H]1CC[C@]2(C(=O)N3CCN(CC)CC3)CC[C@]3(C)[C@H](CC[C@@H]4[C@@](C)(CCC(=O)N5CCN(CC)CC5)[C@H](C(=C)C)CC[C@]43C)[C@@H]12
active: SR leukemia 5.68%
inactive: RPMI-8226 leukemia 22.3% | OVCAR-8 ovarian 78.3% | OVCAR-5 ovarian 72.3% | OVCAR-4 ovarian 77.4% | SK-OV-3 ovarian 95.5% | IGROV1 ovarian 73.6% | OVCAR-3 ovarian 60.5% | HS 578T breast 80.8% | NCI/ADR-RES ovarian 67.6% | T-47D breast 59.7% | BT-549 breast 78.7% | MDA-MB-435 melanoma 70.2% | SW-620 colon 49.9% | MCF7 breast 46.5% | HCT-116 colon 24.9% | HCC-2998 colon 75.7% | KM12 colon 54.2%

NC1=NN(c2ccccc2)C(=O)/C1=C/c1ccc(Cl)cc1
inactive: SR leukemia 94.2% | RPMI-8226 leukemia 94.8% | OVCAR-8 ovarian 99% | OVCAR-5 ovarian 98.1% | OVCAR-4 ovarian 109% | SK-OV-3 ovarian 96.3% | IGROV1 ovarian 99.4% | OVCAR-3 ovarian 108% | HS 578T breast 106% | NCI/ADR-RES ovarian 103% | T-47D breast 74.1% | BT-549 breast 104% | MDA-MB-435 melanoma 105% | SW-620 colon 101% | MCF7 breast 96.6% | HCT-116 colon 100% | HCC-2998 colon 109% | KM12 colon 103%
